Source: the supplement of paper PMC10849652
Targets with a hit are over-represented here; the source holds about 7,900 in all. About 0.6% of all pairs of compound and target were hits. Unmarked numbers belong to inactive results.

Key:
Assay in all cases: log2 fold change, soluble protein after heating vs DMSO (PISA); higher = thermal stabilisation; K562 cells, 10 uM, 30 min; active = over 0.2 and 3.5 SD of the protein, either way, in both replicates (recomputed)
[1] = compound: COC1=CC=C(C=C1)CN2C=CC3=C2C=C(C=C3)C(=O)NO
Method in brief: (§1)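 Soluble protein was defined as the supernatant after 21,000xg for 90 min. It came from K562 cells at 2×10^6 cells/mL given 10 μM compound for 30 min, heated in aliquots for 3 min across 48°C-58°C, pooled, and extracted in PBS with 0.5% NP-40 at 4°C, and was quantified by TMTpro 16plex LC-MS/MS with equalised channel sums. Thermal stability against control samples, from duplicates, is reported as log2 fold change.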

filanesib = compound: CON(C)C(=O)N1N=C(c2cc(F)ccc2F)S[C@@]1(CCCN)c1ccccc1 [filanesib]
Method in brief: as §1

zotarolimus = compound: CO[C@H]1C[C@@H]2CC[C@@H](C)[C@@](O)(O2)C(=O)C(=O)N2CCCC[C@H]2C(=O)O[C@H]([C@H](C)C[C@@H]2CC[C@H](n3cnnn3)[C@H](OC)C2)CC(=O)[C@H](C)/C=C(\C)[C@@H](O)[C@@H](OC)C(=O)[C@H](C)C[C@H](C)/C=C/C=C/C=C/1C [zotarolimus]
Method in brief: as §1

idasanutlin = compound: COc1cc(C(=O)O)ccc1NC(=O)[C@@H]1N[C@@H](CC(C)(C)C)[C@](C#N)(c2ccc(Cl)cc2F)[C@H]1c1cccc(Cl)c1F [idasanutlin]
Method in brief: as §1

alisertib = compound: COc1cc(Nc2ncc3c(n2)-c2ccc(Cl)cc2C(c2c(F)cccc2OC)=NC3)ccc1C(=O)O [alisertib]
Method in brief: as §1

[2] = compound: COc1cc2nc(-c3cc(F)ccc3O)nc(N[C@@H]3CNC[C@H]3C(C)(C)O)c2cc1OC
Method in brief: as §1

gefitinib = compound: COc1cc2ncnc(Nc3ccc(F)c(Cl)c3)c2cc1OCCCN1CCOCC1 [gefitinib]
Method in brief: as §1

[3] = compound: COc1cccc2cc(-c3nc([C@H]4CC[C@H](C(=O)O)CC4)n4ncnc(N)c34)[nH]c12
Method in brief: as §1

lapatinib = compound: CS(=O)(=O)CCNCc1ccc(-c2ccc3ncnc(Nc4ccc(OCc5cccc(F)c5)c(Cl)c4)c3c2)o1 [lapatinib]
Method in brief: as §1

pictilisib = compound: CS(=O)(=O)N1CCN(Cc2cc3nc(-c4cccc5[nH]ncc45)nc(N4CCOCC4)c3s2)CC1 [pictilisib]
Method in brief: as §1

UniProt P27708, sequence (P27708 whole entry, looked up): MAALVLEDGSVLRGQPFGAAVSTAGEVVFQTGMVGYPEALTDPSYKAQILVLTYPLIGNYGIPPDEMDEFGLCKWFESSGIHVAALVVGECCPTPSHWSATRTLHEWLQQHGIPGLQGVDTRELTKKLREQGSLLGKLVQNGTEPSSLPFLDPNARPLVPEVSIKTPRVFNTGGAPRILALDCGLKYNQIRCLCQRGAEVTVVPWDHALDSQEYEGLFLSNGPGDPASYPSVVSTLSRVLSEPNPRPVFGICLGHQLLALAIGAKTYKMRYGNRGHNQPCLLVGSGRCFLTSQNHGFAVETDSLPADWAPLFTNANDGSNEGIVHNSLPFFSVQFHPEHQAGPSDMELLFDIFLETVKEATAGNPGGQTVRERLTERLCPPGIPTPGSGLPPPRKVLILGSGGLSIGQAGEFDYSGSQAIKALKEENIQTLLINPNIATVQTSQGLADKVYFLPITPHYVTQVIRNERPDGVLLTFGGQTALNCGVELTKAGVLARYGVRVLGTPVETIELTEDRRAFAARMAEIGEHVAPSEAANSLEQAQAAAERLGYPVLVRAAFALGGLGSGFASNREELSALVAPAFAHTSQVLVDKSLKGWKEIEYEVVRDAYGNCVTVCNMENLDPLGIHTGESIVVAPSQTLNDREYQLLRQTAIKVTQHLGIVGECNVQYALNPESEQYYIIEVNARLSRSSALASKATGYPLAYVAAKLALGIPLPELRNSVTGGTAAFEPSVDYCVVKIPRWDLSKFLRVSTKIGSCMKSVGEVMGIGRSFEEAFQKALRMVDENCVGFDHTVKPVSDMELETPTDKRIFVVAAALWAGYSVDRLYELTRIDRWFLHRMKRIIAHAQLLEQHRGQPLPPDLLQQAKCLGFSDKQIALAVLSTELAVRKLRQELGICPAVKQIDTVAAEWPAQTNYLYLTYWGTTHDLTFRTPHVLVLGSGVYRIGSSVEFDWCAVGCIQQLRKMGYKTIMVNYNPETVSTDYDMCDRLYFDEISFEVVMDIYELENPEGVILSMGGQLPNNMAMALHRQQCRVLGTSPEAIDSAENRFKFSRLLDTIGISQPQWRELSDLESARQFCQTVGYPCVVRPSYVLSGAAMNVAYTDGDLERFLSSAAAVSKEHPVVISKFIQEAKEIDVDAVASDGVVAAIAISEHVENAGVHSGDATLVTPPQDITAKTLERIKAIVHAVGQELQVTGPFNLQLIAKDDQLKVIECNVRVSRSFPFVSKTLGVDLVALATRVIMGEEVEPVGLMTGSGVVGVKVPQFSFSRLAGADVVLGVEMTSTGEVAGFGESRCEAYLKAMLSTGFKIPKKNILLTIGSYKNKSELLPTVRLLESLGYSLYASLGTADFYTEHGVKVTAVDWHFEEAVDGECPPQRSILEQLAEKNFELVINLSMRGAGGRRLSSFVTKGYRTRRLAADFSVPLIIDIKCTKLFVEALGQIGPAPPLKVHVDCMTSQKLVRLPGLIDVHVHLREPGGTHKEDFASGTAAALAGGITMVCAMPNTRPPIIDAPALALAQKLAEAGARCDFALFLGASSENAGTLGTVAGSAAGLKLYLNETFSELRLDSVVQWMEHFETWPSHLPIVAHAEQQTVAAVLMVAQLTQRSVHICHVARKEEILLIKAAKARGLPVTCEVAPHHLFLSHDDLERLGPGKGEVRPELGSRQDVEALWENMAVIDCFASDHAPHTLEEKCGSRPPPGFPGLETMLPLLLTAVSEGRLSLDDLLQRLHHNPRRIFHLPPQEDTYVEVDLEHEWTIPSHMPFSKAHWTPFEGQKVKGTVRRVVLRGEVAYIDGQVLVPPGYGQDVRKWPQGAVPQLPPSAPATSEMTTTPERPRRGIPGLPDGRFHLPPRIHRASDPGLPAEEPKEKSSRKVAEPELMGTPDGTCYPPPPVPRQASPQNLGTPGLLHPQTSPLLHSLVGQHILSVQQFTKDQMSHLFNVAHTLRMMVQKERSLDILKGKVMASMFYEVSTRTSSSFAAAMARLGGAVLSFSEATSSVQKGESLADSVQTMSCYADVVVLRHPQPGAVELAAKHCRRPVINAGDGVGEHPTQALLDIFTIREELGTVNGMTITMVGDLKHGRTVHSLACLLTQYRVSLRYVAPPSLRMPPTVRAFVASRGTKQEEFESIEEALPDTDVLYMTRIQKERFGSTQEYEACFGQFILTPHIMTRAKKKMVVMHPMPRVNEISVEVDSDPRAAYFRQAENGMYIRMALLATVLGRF
UniProt Q69YH5, sequence (Q69YH5 whole entry, looked up): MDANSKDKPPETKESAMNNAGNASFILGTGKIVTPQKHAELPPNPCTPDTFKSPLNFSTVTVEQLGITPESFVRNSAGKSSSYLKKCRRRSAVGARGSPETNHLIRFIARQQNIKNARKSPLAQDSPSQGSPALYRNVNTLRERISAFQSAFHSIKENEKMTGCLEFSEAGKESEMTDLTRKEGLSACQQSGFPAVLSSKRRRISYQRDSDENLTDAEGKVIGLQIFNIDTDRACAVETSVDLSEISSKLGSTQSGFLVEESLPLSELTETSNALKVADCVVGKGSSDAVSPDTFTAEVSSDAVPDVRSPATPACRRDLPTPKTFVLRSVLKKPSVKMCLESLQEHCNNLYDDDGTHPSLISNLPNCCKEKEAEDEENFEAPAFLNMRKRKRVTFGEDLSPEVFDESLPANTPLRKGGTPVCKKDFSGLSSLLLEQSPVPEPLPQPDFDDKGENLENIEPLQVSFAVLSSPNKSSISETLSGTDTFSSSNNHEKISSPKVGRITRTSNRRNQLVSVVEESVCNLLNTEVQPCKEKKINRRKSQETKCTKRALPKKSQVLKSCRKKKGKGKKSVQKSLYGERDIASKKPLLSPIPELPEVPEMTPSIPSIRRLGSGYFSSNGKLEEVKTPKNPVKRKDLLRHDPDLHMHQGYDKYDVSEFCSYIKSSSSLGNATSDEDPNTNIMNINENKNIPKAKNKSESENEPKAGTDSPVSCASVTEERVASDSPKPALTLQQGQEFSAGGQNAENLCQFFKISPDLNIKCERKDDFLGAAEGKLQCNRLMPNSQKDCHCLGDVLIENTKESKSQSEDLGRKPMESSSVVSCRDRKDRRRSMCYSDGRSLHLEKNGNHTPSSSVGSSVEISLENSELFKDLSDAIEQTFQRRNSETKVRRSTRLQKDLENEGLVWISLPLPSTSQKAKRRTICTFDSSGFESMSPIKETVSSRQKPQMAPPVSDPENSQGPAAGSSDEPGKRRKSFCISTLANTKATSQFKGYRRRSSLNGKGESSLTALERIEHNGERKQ
UniProt Q7Z4R8, sequence (Q7Z4R8 whole entry, looked up): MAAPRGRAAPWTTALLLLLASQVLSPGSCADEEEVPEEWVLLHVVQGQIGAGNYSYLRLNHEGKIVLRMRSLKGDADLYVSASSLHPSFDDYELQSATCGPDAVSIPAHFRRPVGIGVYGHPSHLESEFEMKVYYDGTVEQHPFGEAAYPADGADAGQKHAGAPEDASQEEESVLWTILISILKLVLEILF
UniProt Q9P0B6, sequence (Q9P0B6 whole entry, looked up): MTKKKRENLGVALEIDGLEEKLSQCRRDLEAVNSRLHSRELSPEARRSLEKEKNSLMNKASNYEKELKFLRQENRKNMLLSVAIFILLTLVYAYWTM
UniProt Q13111, sequence (Q13111 whole entry, looked up): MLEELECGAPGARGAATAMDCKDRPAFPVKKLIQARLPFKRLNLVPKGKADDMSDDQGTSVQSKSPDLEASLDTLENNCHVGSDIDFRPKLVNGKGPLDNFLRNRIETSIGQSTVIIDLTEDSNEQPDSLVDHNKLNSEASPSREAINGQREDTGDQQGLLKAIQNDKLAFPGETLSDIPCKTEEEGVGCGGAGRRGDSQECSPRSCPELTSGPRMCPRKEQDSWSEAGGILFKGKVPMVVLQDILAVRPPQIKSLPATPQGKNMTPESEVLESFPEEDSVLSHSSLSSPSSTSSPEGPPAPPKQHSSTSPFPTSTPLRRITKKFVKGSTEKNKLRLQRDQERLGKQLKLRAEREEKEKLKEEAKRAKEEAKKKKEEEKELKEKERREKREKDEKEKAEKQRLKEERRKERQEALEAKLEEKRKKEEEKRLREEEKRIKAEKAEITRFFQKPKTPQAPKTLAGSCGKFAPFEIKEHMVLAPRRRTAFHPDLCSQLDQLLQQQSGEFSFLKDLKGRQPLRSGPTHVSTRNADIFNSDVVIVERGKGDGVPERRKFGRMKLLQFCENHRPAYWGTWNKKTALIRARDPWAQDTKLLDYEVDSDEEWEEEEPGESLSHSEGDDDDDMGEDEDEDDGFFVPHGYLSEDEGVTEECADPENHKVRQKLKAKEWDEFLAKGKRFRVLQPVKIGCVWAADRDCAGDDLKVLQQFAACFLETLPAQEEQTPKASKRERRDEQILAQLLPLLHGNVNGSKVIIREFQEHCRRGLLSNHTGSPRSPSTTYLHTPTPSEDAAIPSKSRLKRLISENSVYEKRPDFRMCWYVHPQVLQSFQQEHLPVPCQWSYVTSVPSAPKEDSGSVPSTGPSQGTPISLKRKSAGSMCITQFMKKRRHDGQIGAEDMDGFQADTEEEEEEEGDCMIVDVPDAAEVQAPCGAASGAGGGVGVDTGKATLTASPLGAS
UniProt Q8N4S0, sequence (Q8N4S0 whole entry, looked up): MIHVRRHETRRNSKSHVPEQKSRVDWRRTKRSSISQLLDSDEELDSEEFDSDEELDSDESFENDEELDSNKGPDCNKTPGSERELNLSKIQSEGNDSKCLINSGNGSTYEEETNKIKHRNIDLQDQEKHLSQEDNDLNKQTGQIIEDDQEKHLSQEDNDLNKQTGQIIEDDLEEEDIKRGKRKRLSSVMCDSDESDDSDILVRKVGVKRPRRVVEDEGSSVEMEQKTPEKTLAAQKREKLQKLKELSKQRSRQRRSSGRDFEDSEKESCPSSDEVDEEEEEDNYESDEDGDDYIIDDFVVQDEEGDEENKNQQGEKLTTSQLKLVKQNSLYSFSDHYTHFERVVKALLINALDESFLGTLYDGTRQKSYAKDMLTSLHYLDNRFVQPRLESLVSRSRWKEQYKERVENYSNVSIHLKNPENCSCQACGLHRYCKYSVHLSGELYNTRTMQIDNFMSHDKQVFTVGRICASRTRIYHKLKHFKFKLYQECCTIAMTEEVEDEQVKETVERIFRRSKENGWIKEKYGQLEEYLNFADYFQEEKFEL

Row | Target | log2 fold change [1] | log2 fold change (filanesib) | log2 fold change (zotarolimus) | log2 fold change (idasanutlin) | log2 fold change (alisertib) | log2 fold change [2] | log2 fold change (gefitinib) | log2 fold change [3] | log2 fold change (lapatinib) | log2 fold change (pictilisib)
1 | CNN2 (UniProt Q99439) | -0.008 | -0.058 | -0.002 | -0.029 | -0.007 | 0.021 | 0.012 | -0.065 | -0.041 | -0.054
2 | CPSF7 isoform 3 (UniProt Q8N684) | 0.018 | 0.018 | 0.033 | -0.003 | -0.074 | 0.065 | 0.029 | -0.016 | 0.013 | 0.12
3 | CRK (UniProt P46108) | 0.072 | 0.008 | 0.144 | 0.061 | -0.107 | 0.011 | -0.006 | 0.025 | 0.012 | 0.043
4 | COX20 isoform 2 (UniProt Q5RI15) | -0.029 | -0.011 | -0.029 | -0.039 | -0.025 | 0.06 | -0.01 | 0.012 | -0.014 | -0.081
5 | CHAC2 (UniProt Q8WUX2) | -0.007 | -0.032 | 0.066 | -0.019 | 0.026 | -0.061 | -0.03 | 0.06 | 0.029 | 0.077
6 | CEPT1 (UniProt Q9Y6K0) | 0.029 | -0.277 | -0.095 | -0.142 | 0.009 | 0.022 | -0.025 | 0.036 | 0.095 | 0.011
7 | CHAF1A (UniProt Q13111) | -0.149 | 0.143 | -0.145 | 0.05 | 0 | 0.007 | 0.169 | 0.004 | 0.169 | 0.031
8 | COQ7 (UniProt Q99807) | 0.001 | -0.098 | -0.081 | 0.026 | 0.115 | 0.011 | 0.055 | 0.031 | 0.042 | 0.074
9 | CNOT7 (UniProt Q9UIV1) | -0.032 | 0.012 | 0.018 | -0.008 | -0.011 | 0.233 | 0.134 | -0.067 | -0.036 | 0.001
10 | COX5A (UniProt P20674) | -0.1 | 0.015 | 0.054 | -0.012 | -0.13 | -0.092 | 0.067 | 0.084 | -0.108 | 0.108
11 | C4A (UniProt P0C0L4) | 0.042 | 0.014 | -0.615 (active) | 0.068 | -0.005 | 0.001 | -0.198 | 0.175 | -0.078 | -0.291
12 | CRLF3 (UniProt Q8IUI8) | -0.006 | -0.049 | 0.016 | 0.039 | 0.005 | -0.05 | 0.018 | 0.014 | 0.035 | 0.051
13 | CPSF3 (UniProt Q9UKF6) | -0.063 | 0.033 | 0.011 | -0.007 | -0.067 | -0.021 | 0 | -0.012 | 0.009 | -0.025
14 | COPS4 (UniProt Q9BT78) | 0.219 (active) | -0.067 | 0.032 | -0.039 | -0.054 | -0.035 | -0.007 | 0.019 | 0.025 | -0.011
15 | CHKA (UniProt P35790) | -0.021 | 0.02 | -0.148 | -0.009 | -0.032 | 0.065 | -0.016 | 0.004 | -0.013 | 0.041
16 | CDCA2 (UniProt Q69YH5) | 0.278 | -0.036 | -0.04 | 0.018 | 0.585 | -0.079 | 0.109 | -0.011 | 0.204 | -0.127

Row | Target | log2 fold change [1] | log2 fold change (filanesib) | log2 fold change (zotarolimus) | log2 fold change (idasanutlin) | log2 fold change (alisertib) | log2 fold change [2] | log2 fold change (gefitinib) | log2 fold change [3] | log2 fold change (lapatinib) | log2 fold change (pictilisib)
17 | CAD (UniProt P27708) | 0.019 | -0.054 | -0.014 | -0.03 | -0.058 | -0.011 | -0.044 | 0.047 | -0.031 | -0.04
18 | CPT2 (UniProt P23786) | 0.114 | -0.207 | 0.798 (active) | 0.806 (active) | -0.067 | -0.199 | 0.343 | -0.005 | 0.058 | 0.57
19 | CRTC2 (UniProt Q53ET0) | -0.004 | -0.019 | – | 0.086 | 0 | -0.509 (active) | -0.056 | 0.066 | 0.079 | –
20 | COPS3 (UniProt Q9UNS2) | 0.12 | -0.035 | -0.004 | -0.09 | -0.012 | 0.008 | -0.031 | 0.052 | -0.015 | -0.063
21 | C6orf120 (UniProt Q7Z4R8) | 0.003 | -0.053 | – | – | – | -0.135 | -0.008 | – | -0.114 | –
22 | CDC26 (UniProt Q8NHZ8) | -0.031 | 0.085 | -0.011 | -0.053 | -0.023 | 0 | 0.003 | -0.017 | -0.023 | -0.125
23 | C15orf41 (UniProt Q9Y2V0) | -0.057 | -0.021 | -0.096 | -0.023 | – | 0.011 | – | – | -0.018 | 0.047
24 | CCDC167 (UniProt Q9P0B6) | -0.054 | -0.024 | -0.027 | – | -0.068 | -0.148 | -0.021 | -0.105 | 0.016 | 0.047
25 | CCDC82 (UniProt Q8N4S0) | -0.356 | – | 0.013 | 0 | 0.034 | -0.013 | 0.052 | -0.102 | 0.043 | –
26 | COMMD1 (UniProt Q8N668) | 0.054 | 0.06 | – | – | -0.151 | 0.029 | -0.01 | -0.04 | -0.029 | 0.006
27 | COX7C (UniProt P15954) | 0.12 | 0.009 | – | 0.114 | -0.016 | -0.069 | 0.059 | -0.053 | 0.008 | -0.288
28 | CFAP36 isoform 2 (UniProt Q96G28) | 0.12 | 0.055 | 0.162 | -0.02 | -0.049 | 0.001 | – | 0.019 | 0.082 | 0.241
29 | CCM2 isoform 2 (UniProt Q9BSQ5) | -0.093 | 0.026 | 0.057 | – | -0.04 | 0.154 | – | 0.056 | 0.006 | 0.022
30 | COX17 (UniProt Q14061) | 0.183 | -0.059 | 0.034 | 0.059 | -0.112 | – | -0.055 | 0.02 | – | 0.092
31 | C19orf54 (UniProt Q5BKX5) | -0.025 | -0.278 | 0.024 | -0.094 | – | 0.123 | – | – | -0.125 | 0.053
